The AC50 is the concentration at which the activity in the assay is half-maximal.

The values that follow come from PubChem BioAssay (EPA / NIEHS).

Molecules are shown by their SMILES. The source made the active and inactive calls. How the source made its calls: active means hit-call score of the fitted dose curve at least 0.9, where 1 is the maximum; inactive means score below 0.9.

What all share (conditions): mRNA level, 48 h; actives raise or lower the signal
Read-out in experiment [1]: Tumor necrosis factor receptor superfamily member 6 (Homo sapiens) (UniProt P25445)
Description: LTEA_HepaRG_FAS: Life Technologies and Expression Analysis (LTEA) Assay for Fas cell surface death receptor (FAS) using HepaRG (AID 2283447). Put shortly:
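FAS transcript level was measured by TaqMan qRT-PCR against three housekeeping genes after 48 h chemical exposure. Cells were HepaRG, 0.5% DMSO vehicle, with a top concentration of 100 uM and half-log dilutions over eight points, in duplicate.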

Read-out in experiment [2]: Fatty acid synthase (Homo sapiens) (UniProt P49327)
Description: LTEA_HepaRG_FASN: Life Technologies and Expression Analysis (LTEA) Assay for Fatty Acid Synthase (FASN) using HepaRG (AID 2283448).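 On AC50: differentiated human HepaRG liver cells in serum-free induction medium.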 Put shortly:
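HepaRG, 48 h exposure, 8-pt half-log series top 100 uM, 0.5% DMSO vehicle, duplicates. Readout: FASN transcript by Fluidigm qRT-PCR; housekeeping-normalized; bidirectional curve fit vs DMSO baseline.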

Read-out in experiment [3]: Cyclin D2 (CCND2), CCND2 (gene 894)
Briefly: LTEA_HepaRG_CCND2: Life Technologies and Expression Analysis (LTEA) Assay for Cyclin D2 (CCND2) using HepaRG (AID 2283449). Put shortly: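 CCND2 transcript levels, quantified by qRT-PCR and normalised to three housekeeping genes, were fitted bidirectionally against 0.5% DMSO. HepaRG cultures were dosed 48 h in duplicate with an 8-point half-log series up to 100 uM.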

Read-out in experiment [4]: Cyclin Dependent Kinase Inhibitor 1A (CDKN1A), CDKN1A (gene 1026)
Briefly: LTEA_HepaRG_CDKN1A: Life Technologies and Expression Analysis (LTEA) Assay for Cyclin Dependent Kinase Inhibitor 1A (CDKN1A) using HepaRG (AID 2283450). Put shortly: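 HepaRG, 48 h dosing, 8-pt half-log series from 100 uM top, 0.5% DMSO vehicle, duplicates. Readout: TaqMan qRT-PCR of CDKN1A transcript, housekeeping-normalized (ACTB, GAPDH, POLR2A). Up/down curve fit relative to DMSO.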

Read-out in experiment [5]: Cyclin D1 (CCND1), CCND1 (gene 595)
Briefly: LTEA_HepaRG_CCND1: Life Technologies and Expression Analysis (LTEA) Assay for Cyclin D1 (CCND1) using HepaRG (AID 2283451).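 On AC50: differentiated human HepaRG liver cells in serum-free induction medium; TaqMan qRT-PCR transcript level normalised to ACTB GAPDH and POLR2A housekeeping genes.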 Put shortly:
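qRT-PCR (Fluidigm 96.96 array) read-out of transcript level, housekeeping-normalized (ACTB/GAPDH/POLR2A). HepaRG cells, 48 h chemical exposure, 8-point half-log series from 100 uM, 0.5% DMSO vehicle; gain or loss relative to DMSO baseline.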

Read-out in experiment [6]: catalase (CAT), CAT (gene 847)
Briefly: LTEA_HepaRG_CAT: Life Technologies and Expression Analysis (LTEA) Assay for catalase (CAT) using HepaRG (AID 2283452). The essentials:
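Expression of CAT was quantified by TaqMan qRT-PCR with ACTB/GAPDH/POLR2A normalization after 48 h chemical exposure of HepaRG. Eight-point half-log series, top 100 uM, in 0.5% DMSO; gain or loss fitted against vehicle.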

Read-out in experiment [7]: flavin-containing dimethylaniline monooxygenases 3 (FMO3), FMO3 (gene 2328)
Briefly: LTEA_HepaRG_FMO3: Life Technologies and Expression Analysis (LTEA) Assay for flavin-containing dimethylaniline monooxygenases 3 (FMO3) using HepaRG (AID 2283453).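 On AC50: differentiated human HepaRG liver cells in serum-free induction medium.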 The essentials: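 Eight-point concentration-response in serum-free HepaRG cultures (top 100 uM, 0.5% DMSO, 48 h). Read-out: FMO3 mRNA level normalized to three endogenous control genes, fitted bidirectionally versus vehicle.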

Read-out in experiment [8]: Cytochrome P450 (CYP1A1), CYP1A1 (gene 1543)
Description: LTEA_HepaRG_CYP1A1: Life Technologies and Expression Analysis (LTEA) Assay for Cytochrome P450 (CYP1A1) using HepaRG (AID 2283454). Put shortly:
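qRT-PCR read-out: CYP1A1 transcript normalized to three housekeeping genes, fitted bidirectionally against 0.5% DMSO vehicle baseline. Human HepaRG cells, 48 h chemical exposure, 8-point half-log series topping at 100 uM.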

Read-out in experiment [9]: CFLAR gene, CFLAR (gene 8837)
Description: LTEA_HepaRG_CFLAR: Life Technologies and Expression Analysis (LTEA) Assay for CFLAR gene using HepaRG (AID 2283455). The essentials: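 Transcript level by qRT-PCR (normalized to ACTB, GAPDH and POLR2A) after 48 h chemical exposure of HepaRG cells, top concentration 100 uM with half-log steps, 0.5% DMSO vehicle, duplicates; fitted bidirectionally against DMSO baseline.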

Read-out in experiment [10]: Forkhead box O1 (FOXO1), FOXO1 (gene 2308)
Description: LTEA_HepaRG_FOXO1: Life Technologies and Expression Analysis (LTEA) Assay for Forkhead box O1 (FOXO1) using HepaRG (AID 2283456). Put shortly:
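FOXO1 transcript quantified by qRT-PCR after 48 h chemical exposure (top 100 uM, half-log steps, 0.5% DMSO) of HepaRG cells, housekeeping-normalized (ACTB/GAPDH/POLR2A). Changes fitted in both directions relative to vehicle.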

Read-out in experiment [11]: growth arrest and DNA damage 45 (GADD45A), GADD45A (gene 1647)
Briefly: LTEA_HepaRG_GADD45A: Life Technologies and Expression Analysis (LTEA) Assay for growth arrest and DNA damage 45 (GADD45A) using HepaRG (AID 2283458). The essentials: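 HepaRG, 48 h exposure, 8 conc. (top 100 uM, half-log steps), 0.5% DMSO vehicle, duplicates. Read-out: qRT-PCR mRNA level, housekeeping-normalized (ACTB/GAPDH/POLR2A). Curves fit bidirectionally vs DMSO baseline.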

Read-out in experiment [12]: Forkhead box O3 (FOXO3), FOXO3 (gene 2309)
Briefly: LTEA_HepaRG_FOXO3: Life Technologies and Expression Analysis (LTEA) Assay for Forkhead box O3 (FOXO3) using HepaRG (AID 2283459). The essentials:
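FOXO3 transcript measured by qRT-PCR (normalized to ACTB, GAPDH, POLR2A) after 48 h exposure of HepaRG cells in serum-free induction medium. Duplicates, eight half-log concentrations up to 100 uM, 0.5% DMSO; gain or loss fitted against DMSO.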

Read-out in experiment [13]: ABC Transporter (ABCC3), ABCC3 (gene 8714)
Briefly: LTEA_HepaRG_ABCC3: Life Technologies and Expression Analysis (LTEA) Assay for ABC Transporter (ABCC3) using HepaRG (AID 2283462). Put shortly: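 qRT-PCR read-out of ABCC3 transcript, normalized to three housekeeping genes (ACTB, GAPDH, POLR2A), after 48 h chemical exposure of human HepaRG cells. Eight half-log concentrations, highest 100 uM, in 0.5% DMSO; gain or loss fitted relative to DMSO baseline.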

Read-out in experiment [14]: ABC Transporter (ABCB11), ABCB11 (gene 8647)
Description: LTEA_HepaRG_ABCB11: Life Technologies and Expression Analysis (LTEA) Assay for ABC Transporter (ABCB11) using HepaRG (AID 2283463). The essentials: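 ABCB11 transcript levels quantified by TaqMan qRT-PCR against three housekeeping genes after 48 h chemical exposure of HepaRG cultures. Concentrations up to 100 uM in half-log steps, 0.5% DMSO vehicle; both induction and suppression scored.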

Read-out in experiment [15]: ABC Transporter (ABCC2), ABCC2 (gene 1244)
Briefly: LTEA_HepaRG_ABCC2: Life Technologies and Expression Analysis (LTEA) Assay for ABC Transporter (ABCC2) using HepaRG (AID 2283464). The essentials: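 qRT-PCR (TaqMan, Fluidigm array) read-out of ABCC2 mRNA, normalized to three housekeeping genes. Differentiated HepaRG cells were treated 48 h in serum-free induction medium with 8-point half-log series from 100 uM in 0.5% DMSO; curves fitted bidirectionally relative to DMSO.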

Read-out in experiment [16]: ABC Transporter (ABCB1), ABCB1 (gene 5243)
Description: LTEA_HepaRG_ABCB1: Life Technologies and Expression Analysis (LTEA) Assay for ABC Transporter (ABCB1) using HepaRG (AID 2283460). The essentials: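 ABCB1 transcript level measured by TaqMan qRT-PCR against three housekeeping genes after 48 h chemical exposure of differentiated HepaRG cells. Top concentration 100 uM, half-log steps, eight points, 0.5% DMSO vehicle; bidirectional fit relative to DMSO.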

Sequence of Fatty acid synthase (Homo sapiens) (P49327 whole entry, looked up): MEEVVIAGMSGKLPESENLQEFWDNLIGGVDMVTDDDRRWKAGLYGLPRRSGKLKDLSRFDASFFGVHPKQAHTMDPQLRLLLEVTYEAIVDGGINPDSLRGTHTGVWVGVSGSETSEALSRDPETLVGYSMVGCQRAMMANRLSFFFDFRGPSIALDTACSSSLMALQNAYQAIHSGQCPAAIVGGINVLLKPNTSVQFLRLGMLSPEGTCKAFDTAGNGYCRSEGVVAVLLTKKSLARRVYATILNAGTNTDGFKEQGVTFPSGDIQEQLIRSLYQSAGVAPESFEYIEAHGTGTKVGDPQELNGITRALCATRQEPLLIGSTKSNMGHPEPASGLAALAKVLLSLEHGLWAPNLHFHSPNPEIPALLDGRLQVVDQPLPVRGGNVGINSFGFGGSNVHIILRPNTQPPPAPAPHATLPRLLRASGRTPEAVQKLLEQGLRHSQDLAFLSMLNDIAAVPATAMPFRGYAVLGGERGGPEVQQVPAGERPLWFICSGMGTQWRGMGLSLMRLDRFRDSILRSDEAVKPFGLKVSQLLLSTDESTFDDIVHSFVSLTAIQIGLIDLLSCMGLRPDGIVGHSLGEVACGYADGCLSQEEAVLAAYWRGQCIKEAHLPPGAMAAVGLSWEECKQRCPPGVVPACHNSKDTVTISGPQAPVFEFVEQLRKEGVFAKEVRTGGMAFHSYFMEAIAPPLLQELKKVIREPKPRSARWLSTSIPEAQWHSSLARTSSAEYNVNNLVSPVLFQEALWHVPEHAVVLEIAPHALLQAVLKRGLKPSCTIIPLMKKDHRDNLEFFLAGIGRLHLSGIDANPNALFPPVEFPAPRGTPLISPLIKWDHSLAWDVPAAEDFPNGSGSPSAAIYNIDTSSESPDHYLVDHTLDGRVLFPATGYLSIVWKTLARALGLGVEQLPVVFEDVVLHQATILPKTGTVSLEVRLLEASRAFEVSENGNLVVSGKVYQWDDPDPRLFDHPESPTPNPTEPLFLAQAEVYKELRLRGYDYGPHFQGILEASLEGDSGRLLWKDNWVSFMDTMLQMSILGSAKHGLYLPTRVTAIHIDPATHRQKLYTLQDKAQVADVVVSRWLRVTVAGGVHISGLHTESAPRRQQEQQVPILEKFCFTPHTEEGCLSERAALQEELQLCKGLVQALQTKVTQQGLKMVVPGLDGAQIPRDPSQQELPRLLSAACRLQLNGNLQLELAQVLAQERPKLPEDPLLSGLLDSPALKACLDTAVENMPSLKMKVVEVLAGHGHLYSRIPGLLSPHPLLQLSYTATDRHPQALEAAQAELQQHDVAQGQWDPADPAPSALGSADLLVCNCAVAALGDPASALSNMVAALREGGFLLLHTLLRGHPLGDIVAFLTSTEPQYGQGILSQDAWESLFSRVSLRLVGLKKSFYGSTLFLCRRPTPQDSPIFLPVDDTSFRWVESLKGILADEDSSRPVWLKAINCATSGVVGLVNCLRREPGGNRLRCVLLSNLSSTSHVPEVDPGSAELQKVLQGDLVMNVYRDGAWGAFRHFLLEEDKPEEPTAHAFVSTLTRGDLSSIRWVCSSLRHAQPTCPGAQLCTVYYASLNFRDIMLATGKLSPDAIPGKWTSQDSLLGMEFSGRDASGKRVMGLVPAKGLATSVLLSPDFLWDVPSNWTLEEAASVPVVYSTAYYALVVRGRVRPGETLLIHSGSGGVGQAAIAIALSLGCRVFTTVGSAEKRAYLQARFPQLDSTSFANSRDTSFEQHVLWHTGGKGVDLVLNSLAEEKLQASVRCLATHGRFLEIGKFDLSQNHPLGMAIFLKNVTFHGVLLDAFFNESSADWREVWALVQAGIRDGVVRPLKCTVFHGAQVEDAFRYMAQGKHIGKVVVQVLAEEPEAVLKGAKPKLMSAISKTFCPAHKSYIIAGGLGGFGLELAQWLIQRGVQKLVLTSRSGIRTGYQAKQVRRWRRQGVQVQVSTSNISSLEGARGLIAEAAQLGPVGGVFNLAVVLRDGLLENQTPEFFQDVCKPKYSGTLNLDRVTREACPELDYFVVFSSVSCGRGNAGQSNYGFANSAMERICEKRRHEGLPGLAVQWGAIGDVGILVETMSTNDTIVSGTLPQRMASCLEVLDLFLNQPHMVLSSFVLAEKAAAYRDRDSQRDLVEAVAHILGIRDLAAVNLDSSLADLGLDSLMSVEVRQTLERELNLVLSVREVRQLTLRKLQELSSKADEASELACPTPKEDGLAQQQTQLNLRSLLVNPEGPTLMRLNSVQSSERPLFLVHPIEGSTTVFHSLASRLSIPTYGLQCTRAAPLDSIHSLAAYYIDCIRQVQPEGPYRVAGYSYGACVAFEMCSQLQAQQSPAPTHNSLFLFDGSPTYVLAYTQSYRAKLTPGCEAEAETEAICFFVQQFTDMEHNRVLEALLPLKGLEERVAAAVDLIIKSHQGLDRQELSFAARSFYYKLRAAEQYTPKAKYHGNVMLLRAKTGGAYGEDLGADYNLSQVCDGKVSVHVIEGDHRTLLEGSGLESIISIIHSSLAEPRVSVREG

Regarding `CC(Oc1ccc(Cl)cc1Cl)C(=O)O` (stereo not given), the molecule was classed as inactive in experiment [1], in [2], in experiment [3], in experiment [4], in [5] and in experiment [6]. For the same molecule, the molecule was classed as inactive in experiment [7], in [9], in experiment [10], in [11], in [12] and in [13]. In addition, the molecule was classed as inactive in experiment [14] and in [15]. Also, the AC50 in experiment [8] was 50 µM (active).
For the molecule `CN(C)C(=S)SSC(=S)N(C)C`, the molecule was called inactive in experiment [1], in experiment [2], in experiment [3], in experiment [4], in experiment [5] and in experiment [6]. Further, the molecule was classed as inactive in [7], in experiment [8], in experiment [9], in experiment [10], in experiment [11] and in experiment [12]. For the same molecule, the result in experiment [13], in [14] and in [15] was inactive.
As for `COc1ccc(C(c2ccc(OC)cc2)C(Cl)(Cl)Cl)cc1`, the result in experiment [1], in [4], in experiment [5], in experiment [9], in [10] and in experiment [11] was inactive. Moreover, in [12], the result was inactive. Further, the AC50 is 80.5 µM (active) in experiment [2]; 89.1 µM (active) in experiment [6]; 79.5 µM (active) in experiment [7]; 22.6 µM (active) in experiment [8]; 77 µM (active) in [13]; 86.7 µM (active) in [14]. In experiment [15], the AC50 is 14.1 µM (active).
As to `Fc1ccc(Oc2ccnc3cc(Cl)cc(Cl)c23)cc1`, the call in experiment [1], in experiment [2], in [3], in experiment [4], in [5] and in [6] was inactive. For the same molecule, the call in [9], in [10], in experiment [11], in experiment [12], in [13] and in experiment [15] was inactive. In addition, the AC50 in [7] is 85.8 µM (active); in experiment [8], 24 µM (active); in experiment [14], 89.8 µM (active).
`N#Cc1nn(-c2c(Cl)cc(C(F)(F)F)cc2Cl)c(N)c1S(=O)C(F)(F)F` (stereo not given): the AC50 in [1] was 61.2 µM (active); in experiment [2], 58.1 µM (active); in experiment [4], 32.5 µM (active); in [5], 83.4 µM (active); in experiment [6] it was 29.5 µM (active); in experiment [7] it was 54.9 µM (active). Also, the AC50 in experiment [8] was 14.9 µM (active); in experiment [9], 50.2 µM (active); in experiment [10], 87.4 µM (active); in [11] it was 74.2 µM (active); in [14], 27.8 µM (active). Further, the molecule was called inactive in [3], in experiment [12], in experiment [13] and in [15].
As for `O=C(O)COc1nc(Cl)c(Cl)cc1Cl`, the call in experiment [1], in [2], in experiment [3], in experiment [4], in experiment [5] and in experiment [6] was inactive. The molecule was classed as inactive in [7], in [9], in experiment [10], in experiment [11], in experiment [12] and in experiment [16]. Also, the result in [13] and in [15] was inactive. The AC50 is 51 µM (active) in experiment [8] and 23.2 µM (active) in experiment [14].
Turning to `Cc1ccc(-c2c(Cl)nc(C#N)n2S(=O)(=O)N(C)C)cc1`, the molecule was classed as inactive in experiment [1], in experiment [4] and in [5]. The AC50 is 9 µM (active) in [2]; 0.00629 µM (active) in [3]; 7.28 µM (active) in experiment [6]; 19.5 µM (active) in experiment [7]; 3.53 µM (active) in experiment [8]; 7.21 µM (active) in [9]. The AC50 is 50 µM (active) in experiment [10]; 22.5 µM (active) in experiment [11]; 3.64 µM (active) in [12]; 7.3 µM (active) in [13]; 36.4 µM (active) in experiment [14]; 4.39 µM (active) in [15].
